Most compounds without a hit are left out; they make up all but 2.4% or so of the library.
D2 antag – HTS Assay for Allosteric Antagonists of the Human D2 Dopamine Receptor: Primary Screen for Antagonists; inhibition, % at 10 µM; 340,000 tested, 2% active; AID 485344, 2010; D(2) dopamine receptor (Homo sapiens), P14416; HEK293 TREx D2 cells, calcium flux, dopamine EC80; in the data active = inhibition above about 30%; inactive = below that, where a call was filed; note: 0% is about no effect
Target sequence (P14416 whole entry, looked up): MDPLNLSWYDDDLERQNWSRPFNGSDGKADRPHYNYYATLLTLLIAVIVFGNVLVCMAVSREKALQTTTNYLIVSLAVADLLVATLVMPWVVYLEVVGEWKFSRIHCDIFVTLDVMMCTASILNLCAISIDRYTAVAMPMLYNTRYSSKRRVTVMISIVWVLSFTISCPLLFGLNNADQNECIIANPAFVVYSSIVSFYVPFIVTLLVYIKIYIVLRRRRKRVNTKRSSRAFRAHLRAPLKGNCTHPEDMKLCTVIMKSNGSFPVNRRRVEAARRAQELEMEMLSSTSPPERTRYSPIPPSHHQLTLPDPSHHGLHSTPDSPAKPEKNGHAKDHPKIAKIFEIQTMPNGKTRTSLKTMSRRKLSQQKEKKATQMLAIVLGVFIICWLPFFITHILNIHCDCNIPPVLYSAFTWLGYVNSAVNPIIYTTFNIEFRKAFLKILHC
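Overnight-induced (tetracycline, 30 C) HEK293 T-REx cells carrying force-coupled D2 receive a no-wash calcium dye, then compound, then EC80 dopamine at 180 s; signals are read kinetically throughout.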
D2 PAM-1 – Beta-Arrestin HTS for Positive Allosteric Modulators of the Human D2 Dopamine Receptor: Potentiators; potentiation, % (concentration not given with the values); D(2) dopamine receptor (Homo sapiens), P14416; DiscoveRx D2 beta-arrestin cells, luminescence, 90 min; 100% = 57 uM dopamine signal; 360,000 tested, 0.23% active; AID 624464, 2012; in the data active = potentiation above about 50%
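PathHunter beta-arrestin assay in DiscoveRx D2 cells. Compounds were added with an EC20 of dopamine (50 nM final) for 90 min at 37 deg C. Luminescence was read 1 h after detection reagent, with 57 uM dopamine as the EC100 control.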
D2 ag-1 – Beta-Arrestin HTS for Positive Allosteric Modulators of the Human D2 Dopamine Receptor: Agonists; activation, % (concentration not given with the values); 360,000 tested, 0.084% active; AID 624465, 2012; DiscoveRx PathHunter D2 beta-arrestin, luminescence, 90 min; 100% = 57 uM dopamine signal; D(2) dopamine receptor (Homo sapiens), P14416; in the data active = activation above about 40%
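Agonist mode: compounds alone added to overnight-plated D2 PathHunter cells for 90 min at 37 C, with 57 uM final dopamine (EC100) defining full response. Beta-arrestin recruitment detected by chemiluminescent reagent, read after 1 h at ambient temperature.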
D2 ag-2 – HTS Assay for Allosteric Agonists of the Human D2 Dopamine Receptor: Primary Screen for Agonists | D(2) dopamine receptor (Homo sapiens), P14416 | HEK293 T-REx D2 cells, calcium flux agonist mode | activation, % at 2 µM | 340,000 tested, 0.53% active | AID 485358, 2010;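 active = activation over 3 SD above normal in the single-dose calcium agonist read, cut at about 30% in these data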; note: 0% is about no effect
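Agonism scored from kinetic calcium signal (1 read/sec, 180 s) following compound pin transfer, after a 10 s baseline. Cells: HEK293 Trex line expressing inducible D2 receptor coupled to calcium, dye-loaded after overnight culture at 30 C.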
D2 PAM-2 – HTS Assay for Positive Allosteric Modulators of the Human D2 Dopamine Receptor: Primary Screen for Potentiators | D(2) dopamine receptor (Homo sapiens), P14416 | HEK293 T-REx D2, calcium flux, EC20 dopamine potentiation | potentiation, % at 10 µM | 340,000 tested, 0.34% active | AID 485347, 2010;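 active = potentiation over 3 SD above the plate norm, cut at about 30% in these data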; note: 0% is about no effect
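Primary screen. Calcium kinetics in induced HEK293 T-REx D2 cells: compound pre-addition 180 s, EC20 dopamine, 180 s more.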
An asterisk follows results filed as active; / = no result given.

SMILES	D2 antag	D2 PAM-1	D2 ag-1	D2 ag-2	D2 PAM-2
COc1cccc(N2CCN(Cc3ccsc3)CC2)c1	48*	-18	0	18	-23
Cc1cc(N2CC(=O)N(CCc3ccccc3)C(=O)C2)n2ncnc2n1	32*	-3	0	0	-7
CCOC(=O)CSc1nc2c(sc(=S)n2-c2ccc(OCC)cc2)c(=O)[nH]1	18	6	7	-1	-2
N#CCCN(C1CCCCC1)S(=O)(=O)c1cccc2nsnc12	-1	0	0	-4	0
CCN(CC)CC(O)COc1ccccc1C(=O)CCc1ccccc1 (centres undefined)	-16	-19	1	0	-16
Cc1ccc(-c2nc3ncccn3c2Nc2ccc3c(c2)OCO3)o1	-4	63*	11	0	12
COc1cc(/C=C2\CC/C(=C\c3cc(OC)c(O)c(OC)c3)C2=O)cc(OC)c1O	-11	-6	4	2	9
CCCS(=O)(=O)c1c(S(=O)(=O)CCC)c2cc(C(C)(C)C)ccn2c1C(=O)c1ccc(C)cc1	/	/	/	2	-1
Cn1nccc1C(=O)NC1CCN(Cc2ccccc2)CC1	55*	-25	3	0	-19
CC(C)CCn1c(CN2CCN(c3cccc(Cl)c3)CC2)nc2c1c(=O)n(C)c(=O)n2C	47*	-10	2	-1	-19
Cc1cccc(OCCSc2nc3ccccc3n2CC(=O)N2CCOCC2)c1C	/	/	/	0	1
CCNC(=S)N(CCc1c(C)[nH]c2ccc(C)cc12)Cc1cc(OC)c(OC)c(OC)c1	-14	-9	-5	1	7
CCOc1ccc(N(C(=O)Cn2nnc3ccccc32)C(C(=O)NC(C)(C)CC)c2cccn2C)cc1 (centres undefined)	-6	-19	0	1	4
Clc1ccc(CN2C3=NCCCN3c3ccccc32)cc1Cl	76*	-10	1	1	3
O=C(Cc1ccccc1[N+](=O)[O-])NCCc1ccc(F)cc1	-29	-3	-2	1	2
CC(C(=O)NCC1CCCCC1)N1CCc2ccccc2C1 (centres undefined)	54*	-31	-1	2	-19
CCC(C)(C)NC(=O)CN(Cc1ccc2c(c1)OCO2)C(=O)CCC(=O)Nc1nccs1	41*	-7	-2	-1	4
CC(C)Nc1nc(Cl)nc(NN(C)c2nc(N(C)C)nc(N(C)C)n2)n1	34*	0	-4	-1	-9
COc1ccccc1N1CCN(Cc2ccc(-c3ccccc3[N+](=O)[O-])o2)CC1	86*	-77	-1	-1	-25
CCCOc1ccccc1N/C(N)=N/c1nc(C)cc(C)n1	31*	-10	0	1	-8
CC1CCCN(CCOc2ccc3ccccc3c2Br)C1 (centres undefined)	71*	-12	-4	0	-27
Cc1cc(NC(=O)CCC(=O)N(c2ccc(F)cc2)C(C(=O)NC2CCCC2)c2ccc(C)o2)no1 (centres undefined)	14	-5	1	1	18
Cc1cccc(N2CCN(CC(O)COc3ccc(Cl)cc3)CC2)c1 (centres undefined)	58*	-54	0	-1	-19
COc1ccc2c(C)cc(SCc3c(C)noc3C)nc2c1	31*	-1	1	1	-5
COc1ccc(NC(=O)CSc2oc(-c3cccs3)nc2S(=O)(=O)c2ccc(Br)cc2)c(OC)c1	/	/	/	/	1
CC1(C)Cc2c(sc3nc(SCC(=O)NCc4ccco4)n(-c4ccccc4)c(=O)c23)CS1	30*	-9	1	1	-3
C#CCNC(=O)/C=C/c1ccc(C)cc1	40*	-13	-2	0	4
COc1ccc(CCC(C)NC2C3CC4CC(C3)CC2C4)cc1 (centres undefined)	40*	-15	-1	1	-18
